Laboratory results: PubChem BioAssay (Tox21)
Inconclusive results are not listed. A call without a number means that no potency is given here. Activity calls are given as the source filed them. Calls follow the shape of the dose curve; as a rule, active = well fitted cell-killing curve with a large enough effect in the repeat runs; inconclusive = weak or mixed curves, or effect the other way; inactive = flat fitted curve, though single readings scatter.
Potency is read from the fitted curve at half-maximal effect.

Experiment: cAMP Responsive Elements (CRE) small molecule agonists, cell-based qHTS assay: qHTS cell viability counter screen (AID 2060914); also: nearly all actives have a fitted effect of over 50% in size
Settings: CRE-bla HEK293T viability, CellTiter-Glo luminescence, 5 h; series mostly up to 92.4 µM
Method in brief: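 CRE-bla HEK293T cells in 10% dialyzed FBS medium were exposed to compounds for 3 h at 37C after 18 h plating. CellTiter-Glo was then added in the same wells, and luminescence was read after 30 min at room temperature.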
In the case of `O=c1oc2c(O)c(O)cc3c(=O)oc4c(O)c(O)cc1c4c23`, the activity change, negative = cytotoxicity is reported as -1.77% [at 18.9 µM] (inactive). For `CC1=CCC(O)(C(C)C)CC1` (stereo not drawn), the Potency was “inactive”. For `COc1c(Cl)ccc(Cl)c1C(=O)O`, the Potency was “inactive”. In the case of `O=C1c2ccccc2C(=O)C1c1ccc(Br)cc1`, the Potency is reported as “inactive”. With `COc1ccc(-c2cc(C(F)F)nn2-c2ccc(S(N)(=O)=O)cc2)cc1F` the Potency was “inactive”. With `CN(C)CCOC1=Cc2ccccc2Sc2ccc(Cl)cc21` the Potency was “inactive”. For `CC1Cc2ccccc2N1NC(=O)c1ccc(Cl)c(S(N)(=O)=O)c1` (stereo not drawn), the Potency was “inactive”. In the case of `COC(=O)[C@]1(C)CCC[C@@]2(C)[C@H]1CC=C1C=C(C(C)C)CC[C@@H]12`, the Potency is reported as “inactive”. With `C=C(C)C(=O)OCCCCCCCCCCCCC` the Potency was “inactive”. With `CCCC[P+](CCCC)(CCCC)CCCC` the Potency was “inactive”. With `CCCCCCCCCCCCOCCOCCOCCOCCOCCOCCOCCOCCOCCO` the Potency was 29.8 µM (active). For `C=Cc1ccc(OC(C)=O)cc1`, the Potency was “inactive”. For `O=C(Cl)c1ccc(C(=O)Cl)cc1`, the Potency was “inactive”. In the case of `CCOC(=O)C1=NOC(c2ccccc2)(c2ccccc2)C1`, the Potency is reported as “inactive”. For `CCC(C)OC(=O)N1CCCCC1CCO` (stereo not drawn), the Potency was “inactive”. In the case of `CCc1c(C(=O)O)c(=O)cnn1-c1ccc(Cl)cc1`, the Potency is reported as “inactive”. In the case of `CC(C)C(C)C`, the Potency is reported as “inactive”. For `O=C(Nc1ccccc1)Nc1ccccc1`, the Potency was “inactive”.
